ChEMBL document CHEMBL3988442, “University of Dundee, Small-Polar-MMV Screening Library” (2021)
For some of these results: Measured potencies and affinities stand elsewhere.

Tests used:
Set-up in all cases: scale not given: direction of the effect not stated beside the values
[1] = molecular target: Protein translocase subunit SecA (Escherichia coli (strain K12)) (UniProt P10408); test: Assay to Identify E. coli SecA ATPase Inhibitors; type: functional; conditions: 30 µM
[2] = molecular target: T1, Ubiquitin-activating enzyme e1, putative (Leishmania donovani (strain BPK282A1)) (UniProt E9BSI1); test: Leishmania donovani Ubiquitin Activating Enzyme (LdE1); type: functional; conditions: 30 µM
T1 sequence (whole entry): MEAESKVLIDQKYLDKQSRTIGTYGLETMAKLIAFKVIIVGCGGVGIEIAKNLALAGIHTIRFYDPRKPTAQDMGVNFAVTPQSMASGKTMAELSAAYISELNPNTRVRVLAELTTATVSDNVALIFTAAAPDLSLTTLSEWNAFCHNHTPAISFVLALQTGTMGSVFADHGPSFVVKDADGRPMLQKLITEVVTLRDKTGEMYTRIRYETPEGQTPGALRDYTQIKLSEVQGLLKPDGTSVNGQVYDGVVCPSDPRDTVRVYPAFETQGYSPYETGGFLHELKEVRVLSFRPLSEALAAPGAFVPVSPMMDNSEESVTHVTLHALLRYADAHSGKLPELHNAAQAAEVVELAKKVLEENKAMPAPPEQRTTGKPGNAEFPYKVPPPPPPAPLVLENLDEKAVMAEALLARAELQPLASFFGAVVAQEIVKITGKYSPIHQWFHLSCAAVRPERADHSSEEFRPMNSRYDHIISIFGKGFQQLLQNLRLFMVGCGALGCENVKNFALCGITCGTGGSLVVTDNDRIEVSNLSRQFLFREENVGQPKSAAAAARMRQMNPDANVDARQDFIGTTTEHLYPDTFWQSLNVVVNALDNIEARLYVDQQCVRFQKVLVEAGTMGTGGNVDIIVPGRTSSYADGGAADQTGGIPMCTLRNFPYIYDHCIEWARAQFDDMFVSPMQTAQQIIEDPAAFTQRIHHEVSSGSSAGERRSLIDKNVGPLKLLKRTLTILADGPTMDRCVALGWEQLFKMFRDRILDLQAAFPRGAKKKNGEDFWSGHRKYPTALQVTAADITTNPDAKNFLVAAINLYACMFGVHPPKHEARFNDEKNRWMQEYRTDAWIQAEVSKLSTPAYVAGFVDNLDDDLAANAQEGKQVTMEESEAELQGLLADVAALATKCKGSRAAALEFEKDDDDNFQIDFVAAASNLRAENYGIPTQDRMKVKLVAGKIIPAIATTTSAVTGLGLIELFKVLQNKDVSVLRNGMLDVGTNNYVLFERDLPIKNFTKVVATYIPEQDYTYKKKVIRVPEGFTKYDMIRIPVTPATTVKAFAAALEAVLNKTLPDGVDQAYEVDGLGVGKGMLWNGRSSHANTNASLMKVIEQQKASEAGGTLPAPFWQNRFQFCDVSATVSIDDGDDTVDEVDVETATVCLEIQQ

[3] = molecular target: AMP-activated protein kinase, AMPK (Homo sapiens) (UniProt P54646+O43741+P54619+Q9UGJ0+Q9Y478+Q13131+Q9UGI9); test: AMP-dependent Kinase enzyme assay. An in vitro enzyme assay that detects ADP turnover that is directly proportional to AMPK activity. This uses naive AMPK that is activated during the assay with MK-8722; type: functional; conditions: 30 µM
[4] = molecular target: Sialic acid-binding Ig-like lectin 9 (Homo sapiens) (UniProt Q9Y336); test: Hs-Siglec9 ALPHAscreen SOP 20170721; conditions: 10 µM
Sialic acid-binding Ig-like lectin 9 (Homo sapiens), sequence (Q9Y336 whole entry): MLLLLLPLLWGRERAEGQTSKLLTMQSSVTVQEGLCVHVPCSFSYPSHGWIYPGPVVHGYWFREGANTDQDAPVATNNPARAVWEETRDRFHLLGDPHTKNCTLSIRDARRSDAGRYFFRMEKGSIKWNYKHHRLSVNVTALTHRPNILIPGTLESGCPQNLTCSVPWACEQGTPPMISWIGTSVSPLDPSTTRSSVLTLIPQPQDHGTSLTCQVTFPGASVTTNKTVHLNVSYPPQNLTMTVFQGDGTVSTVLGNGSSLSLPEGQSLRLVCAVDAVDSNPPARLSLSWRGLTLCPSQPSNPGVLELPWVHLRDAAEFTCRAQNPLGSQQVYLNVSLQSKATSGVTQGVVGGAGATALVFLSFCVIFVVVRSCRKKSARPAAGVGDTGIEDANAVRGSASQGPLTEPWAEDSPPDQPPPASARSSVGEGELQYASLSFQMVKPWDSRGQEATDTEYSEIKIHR

Trypanosoma cruzi = test: Trypanosoma cruzi phosphomannomutase and mannose-1-phosphate guanylyltransferase assay; type: functional; conditions: 10 µM
[5] = molecular target: T2, Arginase-2, mitochondrial (Homo sapiens) (UniProt P78540); test: in vitro enzyme assay to detect the production of urea directly proportional to the activity of Arginase II; type: functional; conditions: 33.3 µM; further: in the data most compounds retested in dose-response had high values
T2 sequence (whole entry): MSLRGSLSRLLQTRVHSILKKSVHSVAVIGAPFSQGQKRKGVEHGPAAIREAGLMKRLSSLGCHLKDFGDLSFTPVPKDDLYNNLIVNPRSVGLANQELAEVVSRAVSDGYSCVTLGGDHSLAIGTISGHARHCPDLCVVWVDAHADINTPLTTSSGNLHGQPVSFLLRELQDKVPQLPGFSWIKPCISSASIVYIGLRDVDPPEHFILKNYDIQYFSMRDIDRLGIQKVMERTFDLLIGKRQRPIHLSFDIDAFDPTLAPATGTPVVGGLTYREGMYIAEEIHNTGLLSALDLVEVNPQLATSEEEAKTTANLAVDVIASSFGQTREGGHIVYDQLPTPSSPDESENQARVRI

[6] = molecular target: T3, Proteasome subunit beta (Trypanosoma cruzi) (UniProt O96673); test: Trypanosoma cruzi proteasome chymotrypsin-like activity (TcProtChymo) assay.; further: in the data most compounds retested in dose-response had high values; type: functional; conditions: 9.37 µM
T3 sequence (whole entry): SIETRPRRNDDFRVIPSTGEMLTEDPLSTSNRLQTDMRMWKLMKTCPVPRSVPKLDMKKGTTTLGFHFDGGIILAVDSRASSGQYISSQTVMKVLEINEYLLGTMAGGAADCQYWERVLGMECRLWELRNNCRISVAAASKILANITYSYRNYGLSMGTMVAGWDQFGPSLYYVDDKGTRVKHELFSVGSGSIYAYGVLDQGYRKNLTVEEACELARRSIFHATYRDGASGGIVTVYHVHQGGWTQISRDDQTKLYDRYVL

Homo sapiens = species: Homo sapiens; test: To identify inhibition of the IFN signalling (Jak-Stat) pathway via expression of an eGFP reporter gene under the control of an IFN-stimulated response element (ISRE) containing MxA promoter.; type: functional; conditions: 30 µM
[7] = molecular target: T4, Tyrosyl-tRNA synthetase, putative (Trypanosoma cruzi (strain CL Brener)) (UniProt Q4DSP6); test: Trypanosoma cruzi tyrosyl tRNA synthetase (TcYRS) _High Tyrosine SOP; type: functional; conditions: 30 µM; further: in the data most compounds retested in dose-response had high values
T4 sequence (whole entry): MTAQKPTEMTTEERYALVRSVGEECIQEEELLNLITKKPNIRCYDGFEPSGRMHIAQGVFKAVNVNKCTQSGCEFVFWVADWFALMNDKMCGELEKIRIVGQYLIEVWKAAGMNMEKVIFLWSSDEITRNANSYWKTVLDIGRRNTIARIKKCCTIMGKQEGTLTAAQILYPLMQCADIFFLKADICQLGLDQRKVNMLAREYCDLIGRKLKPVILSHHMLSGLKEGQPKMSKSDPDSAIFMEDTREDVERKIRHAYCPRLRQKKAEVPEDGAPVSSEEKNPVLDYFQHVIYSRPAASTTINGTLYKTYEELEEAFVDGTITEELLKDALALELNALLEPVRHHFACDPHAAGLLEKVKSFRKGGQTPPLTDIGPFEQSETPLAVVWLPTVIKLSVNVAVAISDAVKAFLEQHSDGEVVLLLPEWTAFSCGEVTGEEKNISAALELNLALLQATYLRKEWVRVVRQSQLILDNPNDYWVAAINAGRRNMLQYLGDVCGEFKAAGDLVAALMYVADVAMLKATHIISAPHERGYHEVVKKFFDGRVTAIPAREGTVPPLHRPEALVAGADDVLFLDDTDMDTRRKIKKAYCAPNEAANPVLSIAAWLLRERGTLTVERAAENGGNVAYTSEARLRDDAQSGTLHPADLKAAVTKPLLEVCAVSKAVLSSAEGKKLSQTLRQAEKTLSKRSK

[8] = molecular target: T4, Tyrosyl-tRNA synthetase, putative (Trypanosoma cruzi (strain CL Brener)); test: Trypanosoma cruzi tyrosyl tRNA synthetase (TcYRS) SOP; type: functional; conditions: 30 µM
[9] = molecular target: Chromo domain-containing protein 1 (Saccharomyces cerevisiae (strain ATCC 204508 / S288c) (Baker's yeast)) (UniProt P32657); test: ScCHD-1 Enzyme Inhibition Assay; type: functional; conditions: 30 µM; further: in the data most compounds retested in dose-response had high values
Chromo domain-containing protein 1 (Saccharomyces cerevisiae (strain ATCC 204508 / S288c) (Baker's yeast)), sequence (P32657 whole entry, the tested form may be a part): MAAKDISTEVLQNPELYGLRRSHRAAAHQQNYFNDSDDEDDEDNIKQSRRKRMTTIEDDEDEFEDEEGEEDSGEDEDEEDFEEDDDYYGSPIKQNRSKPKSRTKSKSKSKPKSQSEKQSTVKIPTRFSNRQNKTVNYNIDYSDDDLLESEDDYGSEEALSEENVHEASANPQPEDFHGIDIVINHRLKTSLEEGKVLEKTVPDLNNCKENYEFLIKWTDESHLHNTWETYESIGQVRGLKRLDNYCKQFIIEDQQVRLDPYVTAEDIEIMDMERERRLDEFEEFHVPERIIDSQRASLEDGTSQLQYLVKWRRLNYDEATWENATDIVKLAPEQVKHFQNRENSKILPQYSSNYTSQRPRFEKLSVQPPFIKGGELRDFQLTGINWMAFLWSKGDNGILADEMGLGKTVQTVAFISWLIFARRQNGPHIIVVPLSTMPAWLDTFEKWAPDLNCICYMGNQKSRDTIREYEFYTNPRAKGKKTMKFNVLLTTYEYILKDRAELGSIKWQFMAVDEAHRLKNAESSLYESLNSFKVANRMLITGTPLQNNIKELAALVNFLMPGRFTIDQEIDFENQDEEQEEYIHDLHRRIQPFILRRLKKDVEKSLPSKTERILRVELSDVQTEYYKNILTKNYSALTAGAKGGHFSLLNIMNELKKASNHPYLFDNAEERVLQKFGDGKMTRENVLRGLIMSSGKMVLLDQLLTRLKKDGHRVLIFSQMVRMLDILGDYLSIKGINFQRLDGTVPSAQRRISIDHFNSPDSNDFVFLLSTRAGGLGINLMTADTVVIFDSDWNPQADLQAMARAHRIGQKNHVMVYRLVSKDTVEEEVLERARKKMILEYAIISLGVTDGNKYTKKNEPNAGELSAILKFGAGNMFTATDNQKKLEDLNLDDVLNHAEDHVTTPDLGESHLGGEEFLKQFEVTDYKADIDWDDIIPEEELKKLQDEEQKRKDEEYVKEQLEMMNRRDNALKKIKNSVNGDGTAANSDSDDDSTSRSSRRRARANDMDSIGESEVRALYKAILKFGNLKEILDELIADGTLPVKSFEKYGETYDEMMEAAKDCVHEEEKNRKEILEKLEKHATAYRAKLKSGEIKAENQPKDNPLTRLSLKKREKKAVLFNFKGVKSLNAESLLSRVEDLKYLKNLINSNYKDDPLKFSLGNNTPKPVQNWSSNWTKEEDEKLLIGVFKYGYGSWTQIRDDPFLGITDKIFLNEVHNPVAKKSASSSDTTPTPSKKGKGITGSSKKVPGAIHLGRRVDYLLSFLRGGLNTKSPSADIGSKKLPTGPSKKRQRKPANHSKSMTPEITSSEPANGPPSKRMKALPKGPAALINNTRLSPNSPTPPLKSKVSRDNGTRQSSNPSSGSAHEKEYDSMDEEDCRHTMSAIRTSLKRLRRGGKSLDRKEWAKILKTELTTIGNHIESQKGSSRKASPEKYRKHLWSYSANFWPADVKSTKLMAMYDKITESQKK

Protein translocase subunit SecA (Escherichia coli (strain K12)), sequence (P10408 whole entry): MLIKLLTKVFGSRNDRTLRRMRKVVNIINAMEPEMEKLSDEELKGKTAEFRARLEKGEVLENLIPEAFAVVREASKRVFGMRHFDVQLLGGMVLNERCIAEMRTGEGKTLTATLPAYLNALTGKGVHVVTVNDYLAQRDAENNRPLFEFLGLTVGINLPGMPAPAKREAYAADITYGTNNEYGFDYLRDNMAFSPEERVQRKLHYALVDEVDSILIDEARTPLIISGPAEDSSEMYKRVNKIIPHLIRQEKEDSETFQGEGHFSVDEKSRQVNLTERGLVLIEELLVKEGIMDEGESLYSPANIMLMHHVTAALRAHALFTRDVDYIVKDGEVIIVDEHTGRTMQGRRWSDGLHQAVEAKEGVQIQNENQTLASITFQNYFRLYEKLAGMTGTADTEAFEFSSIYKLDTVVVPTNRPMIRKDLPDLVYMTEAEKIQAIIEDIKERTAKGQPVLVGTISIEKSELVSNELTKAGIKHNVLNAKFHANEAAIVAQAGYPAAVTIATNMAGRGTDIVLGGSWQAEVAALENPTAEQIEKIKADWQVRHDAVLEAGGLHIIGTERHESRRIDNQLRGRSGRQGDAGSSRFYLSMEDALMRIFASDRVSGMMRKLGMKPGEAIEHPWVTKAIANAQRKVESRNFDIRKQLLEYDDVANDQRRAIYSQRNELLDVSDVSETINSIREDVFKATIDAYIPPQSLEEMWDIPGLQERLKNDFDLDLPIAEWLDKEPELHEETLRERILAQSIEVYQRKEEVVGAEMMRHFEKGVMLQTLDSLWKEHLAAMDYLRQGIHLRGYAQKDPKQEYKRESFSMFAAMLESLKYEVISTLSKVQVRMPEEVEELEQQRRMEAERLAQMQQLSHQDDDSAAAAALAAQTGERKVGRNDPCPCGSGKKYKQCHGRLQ

| Compound | Percent Effect [1] [%] | Percent Effect [2] [%] | Percent Effect [3] [%] | Percent Effect [4] [%] | Percent Effect (Trypanosoma cruzi) [%] | Percent Effect [5] [%] | Percent Effect [6] [%] | Percent Effect (Homo sapiens) [%] | Percent Effect [7] [%] | Percent Effect [8] [%] | Percent Effect [9] [%] |
| --- | --- | --- | --- | --- | --- | --- | --- | --- | --- | --- | --- |
| CSCC(=O)N1CCCC(n2ccnc2C(C)C)C1 (configuration not stated) | -0.321 | 15.8 | -1.19 | -13.5 | -6.63 | 5.4 | 6.01 | -1.49 | 8.37 | 18.5 | -9.2 |
| CCn1cc(CN2CCc3nc(N4CCOCC4)nc(O)c3CC2)cn1 | -7.19 | 12.2 | -3.19 | 18.1 | 0.988 | -6.26 | 7.64 | 4.24 | 3.23 | 9.09 | -27.2 |
| CC1(C)CN(C(=O)NCCc2ccn(-c3ccccc3)n2)CCO1 | -4.22 | -2.6 | 8.97 | 11.9 | 1.47 | 4 | 2.02 | 8.51 | 2.86 | 7.06 | -12.9 |
| Cc1ccc(CNC(=O)NCCCn2nc3ccccn3c2=O)s1 | -7.23 | 16.2 | -11 | 15.3 | 6.89 | -18.8 | 5.95 | 7.36 | 6.4 | -70.4 | -16.6 |
| COCC(=O)N1CCC(c2nccn2CC2CC2)CC1 | 0.53 | 10.8 | -6.45 | 8.36 | 5.41 | 8.57 | 19.8 | -2.14 | 6.88 | 19.5 | -2.23 |
| Clc1snnc1CN1CCOC(CNc2cccnn2)C1 (configuration not stated) | 0.0334 | -2.6 | -5.26 | 8.04 | 5.8 | 5.34 | 1.18 | -0.834 | 4.85 | 12.2 | -5.35 |
| CN(C)[C@@H]1CCN(C(=O)NC2CCCC2)[C@H]1Cc1cnn(C)c1 | -4.9 | 2.67 | -90.2 | 5.44 | -0.197 | 2.1 | 7.84 | -0.845 | 1.06 | -3.85 | 1.31 |
| N#Cc1c(F)cccc1N1CCN(S(=O)(=O)c2cccs2)CC1 | -2.74 | -8.22 | 3.3 | 3.95 | 3.33 | 13.2 | 8.16 | 55.5 | -38.7 | -52.5 | 48.5 |
| CN1CCCC1c1cccc(Cc2ccccc2F)n1 (configuration not stated) | -3.07 | -20.3 | 13.4 | 1.77 | -0.79 | -3.02 | -1.87 | 49.3 | 14 | 11.7 | 0.4 |
| CNS(=O)(=O)CCCN1CCCC1c1cc(C)on1 (configuration not stated) | -2.37 | 0 | 1.65 | -3.19 | -3.68 | -1.52 | 4.5 | 13.8 | 0.493 | -3.8 | 0.192 |
| Cc1cc(C)n(CC2CN(Cc3cccc(C(N)=O)c3)CCO2)n1 (configuration not stated) | -2.43 | 16.2 | 8.27 | -0.119 | 4.69 | 8.75 | 20.7 | 18.8 | 7.92 | 20.7 | 97.6 |
| Cn1ccc(C(=O)N2CCN(CCc3ccccc3)CC2)cc1=O | -5.05 | 11.4 | 1.25 | -2.05 | -1.74 | 3.23 | 13 | 6.37 | 12.5 | 17.7 | -7.93 |
| CCOCCCNC(=O)c1nn(CC)cc1Cl | -0.389 | 14.7 | -2.38 | -8.09 | 3.14 | -8.28 | 12.8 | 18.8 | 5.29 | 12.8 | -10.4 |
| Cc1cnccc1CN1CC[C@@](C)(O)[C@H](Oc2ccccc2)C1 | -3.92 | 9.46 | 0.664 | -0.228 | 7.51 | -4.41 | 12.9 | -16.3 | 3.23 | 9.09 | -13.2 |
| COc1ccc(CNC(=O)NC2CCC(O)CC2)c(C(F)(F)F)c1 (configuration not stated) | -1.24 | -9.72 | -2.59 | -9.45 | -4.57 | 1.32 | 14 | -1.15 | 3.16 | 2.56 | -2.64 |
| COCCCNC(=O)CN(C)C(=O)c1cc(C)sc1C | -3.23 | -359 | 0.833 | 1.88 | -4.55 | -1.66 | 4.67 | 14.8 | 5.94 | 15.8 | -1.76 |
| O=C(c1ccc(Br)o1)N1CCN(Cc2ccc(OC(F)(F)F)cc2)CC1 | -1.82 | 5.48 | 27.2 | -16.1 | -1.96 | -0.455 | 8.87 | 37.2 | 2.15 | 7.5 | -3.29 |
